Most compounds without a hit are left out; they make up all but 3.6% or so of the library.
FUS suppressor – qHTS for Suppressors of FUS Proteinopathy: Primary screen using FUS-linked yeast assay. S. cerevisiae FUS-expressing, growth rescue, OD600, 24 h. Potency, µM (highest dose often 76.6 µM), actives largely listed as activators. 390,000 compounds, 0.24% hits;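 note: plate controls were DMSO vehicle for no effect and reference control for full effect; nearly all actives have a fitted effect of over 55% in size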
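Yeast FUS proteinopathy model; galactose-induced FUS (2%), starting OD 0.005. Cpds in dilution series, 24hr, 30C, 99% humidity. Abs 600 nm growth. Pos ctrl CP55940 (top 92uM final); neg ctrl DMSO.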
ClpP mod – qHTS Assay for Activators of ClpP | ATP-dependent Clp protease proteolytic subunit (Bacillus subtilis (strain 168)), P80244 | purified B. subtilis ClpP, FRET peptide cleavage, 20 min | Potency, µM (top dose mostly 57.5 µM), without a hit: at the top dose activity change, negative = active | 340,000 compounds, 1.9% hits | AID 651965, 2013; active = well fitted falling curve with a large enough effect; inconclusive = small, poorly fitted or top-dose-only effect; inactive = no such curve, though single readings can be large or run the other way; note: the source files actives as falling curves though it sought activators and does not explain the sign; nearly all actives have a fitted effect of over 65% in size
Target sequence (P80244 whole entry, looked up): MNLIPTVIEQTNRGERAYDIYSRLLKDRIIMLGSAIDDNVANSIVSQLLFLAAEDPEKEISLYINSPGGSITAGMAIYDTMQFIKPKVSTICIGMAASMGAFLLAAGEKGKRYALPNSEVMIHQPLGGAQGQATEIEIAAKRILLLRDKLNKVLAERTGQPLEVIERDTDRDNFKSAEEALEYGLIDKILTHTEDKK
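ClpP 10 microg/mL final, pH 8 Tris/KCl buffer with BSA, glycerol, Tween-20; compound pinned in; FRET-FV substrate; RT 20 min; Ex320/Em430; ΔFRET vs ADEP 5.8 microM, DMSO, no enzyme.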
TDP-43 yeast inh – qHTS of TDP-43 Inhibitors | 410,000 compounds, 1.8% hits | TDP-43 expressing yeast growth rescue, BacTiter-Glo, 24 h | Potency, µM (highest dose often 46.1 µM), for the others: top-dose growth rescue (activation), usual class: activators | AID 652104, 2013; note: % of control where 0% means no effect; nearly all actives have a fitted effect of over 50% in size
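Growth rescue of TDP-43-toxic yeast measured as ATP luminescence (BacTiter-Glo). Cells grown to mid-log in raffinose, induced in galactose at OD600=0.02, exposed to compound 24 hr at 30 deg C.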
Mm-Cpn inhibitor – Inhibitors of TCP-1 ring complex (TRiC) of Methanococcus maripaludis (MmCpn): qHTS. Potency, µM (doses to about 76.9 µM), inactives show at the top dose activity, negative = inhibition, usual class: inhibitors. 330,000 compounds, 0.031% hits. Chaperonin Mm-Cpn (Methanococcus maripaludis). AID 504842, 2011. purified Mm-Cpn ATPase, ADP Transcreener TR-FRET; note: % is set by controls: 0 for no effect and ±100 for the full control effect; nearly all actives have a fitted effect of over 80% in size
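Compound-treated chaperonin, 25 nM final, turns over 10 uM ATP at 37°C for 30 min following a 10 min preincubation; ADP generated competes with ADP-d2 for Eu-cryptate antibody, lowering FRET.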
aSyn rescue – qHTS of alpha-syn Inhibitors; Yeast expressing alpha-synuclein, growth rescue, BacTiter-Glo, 24 h; Potency, µM (top dose mostly 46.1 µM), for the others: at the top dose growth rescue (activation), actives largely listed as activators; 370,000 compounds, 0.14% hits; AID 652106, 2013; note: % of control where 0% means no effect; nearly all actives have a fitted effect of over 65% in size
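Screening used galactose-induced yeast with toxic alpha-synuclein levels, exposed to compound for 24 hr at 30 deg C. Cell growth, read with BacTiter-Glo luminescence, gave the measured signal.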
Abeta yeast res – qHTS for compounds that reverse cellular toxicity of Amyloid beta (A-beta) peptide in yeast: Primary Screen | yeast expressing A-beta42, growth rescue, OD600, 48 h; response scale: 0% DMSO, 100% iron-clioquinol control | Potency, µM (titrated, usually from 46.1 µM), hits mostly activators | 410,000 compounds, 0.063% hits | AID 1347071, 2019; note: nearly all actives have a fitted effect of over 55% in size
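Growth rescue measured by 600 nm absorbance after 48 h yeast culture at 30 C with compound. Values normalized between DMSO and an equimolar ferric chloride plus clioquinol control.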
Active calls of the source: *; [ ] = remark or other dose. Unless noted, calls come from the whole dose curve; as a rule, active = well fitted curve in the direction sought with a large enough effect; inconclusive = small, poorly fitted or top-dose-only effect, or another doubt; inactive = no such curve, though single readings can be large; an effect the other way counts as inactive or inconclusive. Potency is the fitted concentration of half-maximal effect.

Results for O=C(CCn1c(=O)c2cccn2c2cccnc21)N1CCN(c2ccc(F)cc2)CC1 ?
FUS suppressor: inactive; ClpP mod: -15%; TDP-43 yeast inh: 13µM*; Abeta yeast res: inactive

Results for COc1cccc(N2CCN(C(=O)C3CCN(S(=O)(=O)c4cccc5nonc45)CC3)CC2)c1 ?
FUS suppressor: inconclusive; ClpP mod: -1%; TDP-43 yeast inh: 20%; Abeta yeast res: inactive

Results for CC(C)c1nc2sc3c(N4CCCCC4)ncnc3c2c2c1CCCC2 ?
FUS suppressor: inactive; ClpP mod: -3%; TDP-43 yeast inh: 6%; Abeta yeast res: inactive

What do the screens show for `COc1cccc(C(=O)c2sc(NC(C)C)nc2N)c1`?
FUS suppressor: inactive; ClpP mod: 1%; TDP-43 yeast inh: 20%; Mm-Cpn inhibitor: 0%; aSyn rescue: 6%; Abeta yeast res: inactive[9.22 µM]

Results for CCOc1ccccc1-c1nc2c(C(C)(C)C)nn(C)c2c(=O)[nH]1 ?
Mm-Cpn inhibitor: -3%

What do the screens show for `O/N=C/c1ccnc(SCc2ccc(Cl)cc2)n1`?
FUS suppressor: inactive; ClpP mod: 1%; TDP-43 yeast inh: 10µM*; Mm-Cpn inhibitor: 0%; aSyn rescue: 1%; Abeta yeast res: inactive

How did O=C(CC(=O)N/N=C/c1ccc(C(=O)O)cc1)NCCc1ccccc1 do in these assays?
FUS suppressor: inactive; ClpP mod: 2%; TDP-43 yeast inh: 16%; Mm-Cpn inhibitor: 0%; aSyn rescue: 4%; Abeta yeast res: inactive

How did COc1ccc(-c2cc(-c3ccccc3)n3ncnc3n2)cc1 do in these assays?
FUS suppressor: inactive; ClpP mod: 32µM*; TDP-43 yeast inh: inconclusive; Mm-Cpn inhibitor: -5%; aSyn rescue: 2%; Abeta yeast res: inactive

What do the screens show for `COC(=O)[C@@]12C[C@@H](CC(=O)NCc3cccc4ccccc34)C(=O)N(Cc3ccc4c(c3)OCO4)C1=CCC(C)(C)C2`?
FUS suppressor: 6.3µM*; ClpP mod: -10%; TDP-43 yeast inh: -15%; aSyn rescue: 16%; Abeta yeast res: inactive

How did C=CCn1c(C)cc(C(=O)CSc2nnc(Cc3ccccc3)o2)c1C do in these assays?
FUS suppressor: inactive; ClpP mod: 0%; TDP-43 yeast inh: 2.5µM*; Mm-Cpn inhibitor: -1%; aSyn rescue: 2%; Abeta yeast res: inconclusive

How did Cc1ccc(NC(=O)N2CCC(n3c(C)nc4cccnc43)CC2)c(Cl)c1 do in these assays?
FUS suppressor: inactive; ClpP mod: 3%; TDP-43 yeast inh: 25%; Abeta yeast res: inactive

Results for CC1CCCN(C(=O)c2cc3c(Cl)nc4ccccc4c3s2)C1 (centres undefined) ?
FUS suppressor: inactive; ClpP mod: 1%; TDP-43 yeast inh: 20µM*; Abeta yeast res: inactive

What do the screens show for `CN1CCc2c(sc3nc(SCC(N)=O)n(-c4ccc(Cl)cc4)c(=O)c23)C1`?
FUS suppressor: inactive; ClpP mod: 4%; TDP-43 yeast inh: -8%; Mm-Cpn inhibitor: -6%; aSyn rescue: 1%; Abeta yeast res: inactive

Results for CC1CC(C)CN(C(=O)c2ccc3c(c2NCCO)C(=O)c2ccccc2C3=O)C1 (centres undefined) ?
FUS suppressor: inactive; ClpP mod: -23%; TDP-43 yeast inh: 18µM*; Mm-Cpn inhibitor: -4%; aSyn rescue: -1%; Abeta yeast res: inactive

What do the screens show for `O=Nc1c(O)n(Cc2ccccc2)c2ccccc12`?
FUS suppressor: inactive; ClpP mod: -2%; TDP-43 yeast inh: 0%; Mm-Cpn inhibitor: 1%; aSyn rescue: 12%; Abeta yeast res: inactive

What do the screens show for `CCOC(=O)C1=NN(C(=O)c2ccc(C)cc2)C(O)(c2ccc(Cl)cc2)C1` (centres undefined)?
FUS suppressor: inconclusive; ClpP mod: 2%; TDP-43 yeast inh: 13µM*; Mm-Cpn inhibitor: -1%; aSyn rescue: inconclusive; Abeta yeast res: inactive

What do the screens show for `N#Cc1cccc(-c2csc(N3CCC(C(N)=O)CC3)n2)c1`?
Mm-Cpn inhibitor: -2%

What do the screens show for `Cc1ccc(-c2nnc(Sc3nc4ccccc4o3)c3ccccc23)cc1`?
FUS suppressor: inactive; ClpP mod: -3%; TDP-43 yeast inh: -3%; Mm-Cpn inhibitor: -2%; aSyn rescue: 5%; Abeta yeast res: inactive

Results for Cc1[nH]n(C(N)=S)c(=O)c1N=Nc1ccc(S(=O)(=O)N2CCCCCC2)cc1 ?
FUS suppressor: inactive; ClpP mod: 5%; TDP-43 yeast inh: 4µM*; Mm-Cpn inhibitor: -1%; aSyn rescue: 2%; Abeta yeast res: inactive

What do the screens show for `Cc1cc(C)c2c(CC(=O)Nc3nnc(C(C)C)s3)coc2c1`?
FUS suppressor: inactive; ClpP mod: 0%; TDP-43 yeast inh: 19%; Abeta yeast res: inactive

How did COc1cccc(-c2cnc(NCc3ccccc3Cl)n2C)c1 do in these assays?
FUS suppressor: inactive; ClpP mod: -26%; TDP-43 yeast inh: -14%; Abeta yeast res: inactive

What do the screens show for `c1ccc(CN=C2NN=C(c3ccccc3)CS2)cc1`?
FUS suppressor: inactive; ClpP mod: -4%; TDP-43 yeast inh: 13µM*; Mm-Cpn inhibitor: 1%; aSyn rescue: 5%; Abeta yeast res: inactive

Results for CC(=O)NCC1COc2ccccc2O1 (centres undefined) ?
FUS suppressor: inactive; ClpP mod: 2%; TDP-43 yeast inh: 18%; Mm-Cpn inhibitor: -26%; aSyn rescue: 4%; Abeta yeast res: inactive

How did CC(=O)Nc1ccc(Nc2ccc3cc(S(=O)(=O)N4CCCCC4)ccc3n2)cc1 do in these assays?
FUS suppressor: inactive; ClpP mod: -14%; TDP-43 yeast inh: 24%; Abeta yeast res: inactive

What do the screens show for `CCOc1ccccc1CNC(=O)Cn1cc2c(n1)-c1c(oc(C(=O)N3CCCC3)c1C)CC2`?
FUS suppressor: inactive; ClpP mod: 9%; TDP-43 yeast inh: 20%; Abeta yeast res: inactive
